# Results as given in PubChem BioAssay AID1918 (Vanderbilt High Throughput Screening Facility, 2009).
# Hit rate of the full screen: of about 130,000 compounds, about 2,500 (1.9%) were called active. Shown is part of a subset that was picked to be rich in actives. A number with no mark means an inactive call.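 How the source made its calls: active means signal ratio slope over the read window, or its plate-corrected B-score, at least 3 SD from the plate mean, either direction; inactive means the rest.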
# Target: ATP-sensitive inward rectifier potassium channel 1 (Homo sapiens) (UniProt P48048)
# Assay: Kir1.1 channel activity modulation, library screen – cell-based, thallium flux, MLSMR library, primary screen (AID 1918);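 further: B-score of the F/F0 ratio slope over 7 to 12 s after thallium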
# Settings: Tet-inducible ROMK, thallium flux fluorescence; at 10 µM; actives lie on both sides
# Sequence of ATP-sensitive inward rectifier potassium channel 1 (Homo sapiens) (P48048 whole entry, looked up): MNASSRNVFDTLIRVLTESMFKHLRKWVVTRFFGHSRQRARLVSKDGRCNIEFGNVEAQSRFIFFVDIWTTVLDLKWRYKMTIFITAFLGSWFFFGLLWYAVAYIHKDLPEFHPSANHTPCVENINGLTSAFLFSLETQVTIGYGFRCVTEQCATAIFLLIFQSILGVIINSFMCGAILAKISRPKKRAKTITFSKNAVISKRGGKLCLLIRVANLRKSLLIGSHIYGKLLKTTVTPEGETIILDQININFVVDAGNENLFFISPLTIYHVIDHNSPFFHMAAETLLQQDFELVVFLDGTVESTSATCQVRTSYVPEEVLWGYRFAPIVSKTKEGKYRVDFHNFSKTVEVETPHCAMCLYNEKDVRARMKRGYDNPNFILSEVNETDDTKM
row,SMILES,B-score
1,CCc1nnc(NC(=O)Cc2cccs2)s1,0.627
2,COCCNC(=O)c1ccc(-n2c(SCc3cccnc3)nc3ccccc3c2=O)cc1,-0.255
3,O=C(Nn1c(-c2ccccc2)nc2ccccc2c1=O)c1ccc([N+](=O)[O-])cc1,1.18
4,CCC(C(=O)Nc1ccc(C(C)C)cc1)c1ccccc1 (centres undefined),-0.192
5,O=C(COC(=O)CC1CC2CCC1C2)NC(=O)NC1CCCC1 (centres undefined),-0.0323
6,CSc1ccc(CNCCN2CCOCC2)cc1,-0.131
7,COc1cccc(NCCC(=O)c2cccc([N+](=O)[O-])c2)c1,1.54
8,S=C(NCc1ccc2c(c1)OCO2)NCc1ccco1,-0.541
9,CCO/C=C1\C(=O)N(c2ccc(OCC)cc2)C(=O)c2ccccc21,-0.0391
10,COc1cccc(NC(=S)N(Cc2ccc(C)cc2)Cc2ccccn2)c1,0.0921
11,CCOc1cccc(-n2nnnc2-c2ccc(OC)cc2)c1,2.1
12,C(=N\N1CCN(c2ccccn2)CC1)/C1=C(N2CCOCC2)C(=C/c2ccccc2)/CC1,-0.00313
13,CCOc1ccccc1N1CCN(C(=O)COc2ccc3c(C)cc(=O)oc3c2)CC1,0.824
14,COC(=O)C1=C(C)NC2=C(C(=O)c3ccccc32)C1c1ccc(-c2ccc(C(=O)O)cc2)o1 (centres undefined),3.35 (active)
15,O=C(Cc1ccc(Br)cc1)N1CCN(c2ccccn2)CC1,-2.13 (active)
16,Cc1ccccc1-n1nc(SCC(=O)O)sc1=S,-0.00827
17,COc1cccc(-c2ccc(SCC(=O)N3CCN(c4ccccc4)CC3)nn2)c1,0.576
18,CCOc1ccccc1C1C(C(=O)OC)=CN(C)C=C1C(=O)OC,-3.43 (active)
19,COc1ccc(C2=CC(c3cccc(OC)c3)n3nnnc3N2)cc1 (centres undefined),-4.22 (active)
20,Cc1nc(NCCN)c(C#N)c2c1COC(C)(C)C2,0.0226
21,CCOc1ccc(-n2cnnn2)cc1S(=O)(=O)N1CCC(C)CC1C (centres undefined),-3.15 (active)
22,CCN(CC)C(=O)CN(c1cccc(OC)c1)S(=O)(=O)c1ccc(C)cc1,0.523
23,NS(=O)(=O)c1ccc(NC(=O)/C=C/c2ccccc2Cl)cc1,0.913
24,CCC(=O)Nc1sc(C(=O)Nc2ccccc2)c(C)c1C(=O)OC,-1.11

row,SMILES,B-score
1,N/C(=N\OC(=O)CCc1ccccc1)c1cccnc1,0.92
2,CCn1c(=N)c(C(=O)NCCCOC)cc2c(=O)n3cccc(C)c3nc21,-1.26
3,CC(=O)Nc1cccc(OCC(=O)/C=C2\N(C)c3ccccc3C2(C)C)c1,-3.01 (active)
4,COc1ccc(N(CC(=O)Nc2ccc(C)cc2C)S(=O)(=O)c2ccccc2[N+](=O)[O-])c(OC)c1,-0.208
5,O=C(CN1CCN(S(=O)(=O)/C=C/c2ccccc2)CC1)Nc1ccc(N2CCOCC2)cc1,1.12
6,CN(C)c1cc(-c2ccc(F)cc2)oc(=O)c1Cl,0.334
7,O=C(NNC(=O)C1C2CCC(C2)C1C(=O)O)c1ccc(Cl)cc1 (centres undefined),-0.0201
8,CCOc1cccc(C(=O)Nc2nnc(-c3cccs3)s2)c1,1.45
9,O=C(COC(=O)c1cnccn1)Nc1cccc2ccccc12,0.345
10,Cc1ccccc1CCN(CC(=O)NC1CCCCC1)C(=O)c1csnn1,-3.14 (active)
11,CC(NC(=O)CC1SC(N)=NC1=O)c1ccccc1 (centres undefined),1.24 (active)
12,O=C(N/N=C/c1ccccn1)c1ccc(S(=O)(=O)N2CCCCCC2)cc1,1.67
13,CCC(C)NC(=O)Cn1nc(C(F)(F)F)c2c1CCC2 (centres undefined),-0.0332
14,CCC(c1nnnn1C1CCCC1)N(Cc1cccs1)Cc1cc2cccc(C)c2[nH]c1=O (centres undefined),-3.89 (active)
15,CCOc1cc(/C=C(\C#N)c2nc(-c3cccs3)c(NC(C)=O)s2)ccc1O,-2.6 (active)
16,COc1cc2c(C(=O)N3CCN(C)CC3)c(CSc3ccccc3)n(C)c2cc1Br,-0.529
17,O=c1[nH]c(-c2ccccc2)c(-c2ccccc2)[nH]1,-0.0963
18,CC(C)OC(=O)C(C#N)c1nc2ccccc2nc1N1CCN(Cc2ccc3c(c2)OCO3)CC1 (centres undefined),-0.0869
19,O=c1cc(-c2ccccc2)[nH]c2cc(F)ccc12,4.56 (active)
20,Cc1csc(NC(=O)CSc2ccc(-c3ccc(F)cc3)nn2)n1,-0.896
21,CCOC(=O)C1CCN(C(=O)c2ccccc2N(C)S(=O)(=O)c2ccccc2)CC1,0.0133
22,Cc1cc([N+](=O)[O-])nn1CCCC(=O)Nc1cccnc1Cl,0.471
23,Cc1cs/c(=N\N=C\c2ccc(O)cc2)n1Cc1ccco1,-2.07
24,CCC1(C)Cc2c(sc3[nH]c(=S)n(Cc4ccccc4)c(=O)c23)CO1 (centres undefined),5.27 (active)

row,SMILES,B-score
1,COc1cccc(-n2c(=S)[nH]c3c(oc4ccccc43)c2=O)c1,-0.508
2,COc1ccc(NC(=S)Nc2ccc(S(N)(=O)=O)cc2)c(C)c1,0.982
3,CC(=O)Nc1nc2ccccc2n1Cc1ccc(C)cc1,-0.122
4,O=C(Nc1ccc(N2CCOCC2)cc1)c1ccc(-c2ccccc2[N+](=O)[O-])o1,3.49 (active)
5,O=C(O)CC(SCC(=O)Nc1ccc(Br)cc1)C(=O)O (centres undefined),-0.193
6,O=C(NC1CC1)C1CCCN(C(=O)NC2CCCCC2)C1 (centres undefined),0.0365
7,C/C(Cc1ccccc1)=N\NC(=O)CNC(=O)c1ccccc1Cl,0.223
8,O=C(O)CCC(=O)Nc1nc2ccc([N+](=O)[O-])cc2s1,0.0361
9,CCCCCCCCCCOC(=O)C[N+](C)(C)CC1CCCCC1O (centres undefined),-1.79 (active)
10,Cc1ccc(CNC(=O)C2CC(=O)N(C3CCCCCCC3)C2)cc1 (centres undefined),-2.38 (active)
11,CSc1cc(C)[nH]c(=O)n1,0.14
12,CCC(CC)c1nnc(NC(=O)c2nn(C)c(=O)c3ccccc23)s1,-0.146
13,O=C(O)c1ccc(NC(=O)c2cccs2)cc1,-0.729
14,N#Cc1c(-c2ccc(F)cc2)nc(-c2ccccc2)[nH]c1=O,-1.43
15,COc1cc2nc(CN(C)Cc3ccc(F)cc3)[nH]c(=O)c2cc1OC,0.927
16,CCOc1ccc(N2CC(C(=O)NCCN3C(=O)S/C(=C\c4cccnc4)C3=O)CC2=O)cc1 (centres undefined),0.439
17,COc1ccc2[nH]c(=O)c(CN(Cc3nnnn3CCc3ccccc3)CC3CCCO3)cc2c1 (centres undefined),-1.17
18,Cc1cccc(C)c1OCC(O)CN1CCCCC1 (centres undefined),0.161
19,CC1CCN(C(=S)c2cccc(O)c2)CC1,0.17
20,O=C(NCc1ccc2c(c1)OCO2)c1ccc2c(c1)C(=O)N(CC1CCCO1)C2=O (centres undefined),0.455
21,Cc1ccnc(NC(=O)CCC(=O)N(CC(=O)NCc2ccccc2)Cc2ccco2)c1,-0.274
22,O=C(C1CCCN1S(=O)(=O)c1ccc(Br)cc1)N1CCOCC1 (centres undefined),-0.207
23,Cc1ccc(-c2csc(NC(=O)c3cnccn3)n2)cc1C,1.18
24,O=C(/C=C/c1ccccc1[N+](=O)[O-])OC1CCCCC1=O (centres undefined),0.69

row,SMILES,B-score
1,Cc1cccc(NC(=O)CSc2nnc(CCNC(=O)OC(C)(C)C)o2)c1C,0.146
2,O=C(NC(Nc1nc2ccc([N+](=O)[O-])cc2s1)(C(F)(F)F)C(F)(F)F)c1ccccc1,-4.53 (active)
3,O=c1c2c(nc3nc[nH]n13)CCC2,0.251
4,Cc1cccc(C(=O)Nc2ccccc2C(=O)NCc2cccnc2)c1,-0.294
5,O=C(CCl)N(Cc1cccc([N+](=O)[O-])c1)c1cccc(Cl)c1,-3.06 (active)
6,NS(=O)(=O)c1ccc(CCNC(=O)c2ccc([N+](=O)[O-])cc2[N+](=O)[O-])cc1,0.546
7,O=C(Nc1ccc(N2C(=O)c3cccc4cccc(c34)C2=O)cc1)c1ccc(N2CCCCC2)c([N+](=O)[O-])c1,-0.618
8,COC(=O)Cc1nc2ccccc2[nH]1,-0.0215
9,Cc1ccccc1C(OCC(O)CN1CCCCC1CCO)c1ccccc1 (centres undefined),-4.16 (active)
10,O=C(Nc1ccncc1)c1ccccc1[N+](=O)[O-],-0.131
11,CC(C)OCC(O)CN1CCN(C(c2ccccc2)c2ccccc2)CC1 (centres undefined),-0.0404
12,COc1cc(NC(=S)NCc2ccc(S(N)(=O)=O)cc2)cc(OC)c1,2.23
13,Cc1cccn2c(=O)c3cc(C(=O)N4COCC4(C)C)n(C)c3nc12,-4.56 (active)
14,Cc1cc(C(=O)N/N=C\C(Br)=C\c2ccccc2)c(C)o1,-0.321
15,CN(C)c1ccc(/C=N\S(=O)(=O)c2ccccc2)cc1,0.722
16,COC(=O)CNC(=O)c1ccccc1F,0.963
17,CCOC(=O)Cc1csc(NC(=O)Nc2ccccc2)n1,0.0709
18,COC(=O)c1c(C)oc(C)c1S(=O)(=O)NCc1ccc(Cl)cc1,-0.884
19,COc1cc(-n2c(C)nc3cc(C(=O)NCc4ccco4)ccc32)cc(OC)c1OC,2.33
20,CCS(=O)(=O)C1=NSC2=NC(=O)/C(=C\c3cc(C)n(-c4cccc(OC)c4)c3C)C(=N)N21,1.02
21,Cc1cc2cc(CN(Cc3cccs3)Cc3nnnn3CC3CCCO3)c(=O)[nH]c2cc1C (centres undefined),-5.43 (active)
22,C[C@H](NC(=O)c1ccccc1Cl)C(=O)OCCOc1cccc(Cl)c1,0.0242
